Activity calls are given as the source filed them. The calls were made as follows: active = hit-call score of the fitted dose curve at least 0.9, where 1 is the maximum; inactive = score below 0.9.
The compounds below were run on cysteine-aspartic acid protease (CASP8), CASP8 (gene 841) (assay: LTEA_HepaRG_CASP8: Life Technologies and Expression Analysis (LTEA) Assay for cysteine-aspartic acid protease (CASP8) using HepaRG (AID 2283480)). Conditions: mRNA level, 48 h; actives raise or lower the signal.
How it was run: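 qRT-PCR readout of CASP8 mRNA, normalized to three housekeeping genes, after 48 h chemical exposure of HepaRG cells; 8-point half-log series, top 100 uM, 0.5% DMSO vehicle. Bidirectional curve fitting against DMSO baseline.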
With O=C(O)C1C(C(=O)O)C2(Cl)C(Cl)=C(Cl)C1(Cl)C2(Cl)Cl (configuration not stated) the outcome was “inactive”.
With CN(C)C(=O)Cl the outcome was “inactive”.
In the case of ClC(Cl)(Cl)c1ccccc1, the outcome was “inactive”.
ClC(Cl)c1ccccc1 was tested, and the outcome was “inactive”.
In the case of O=P1(N(CCCl)CCCl)NCCCO1 (configuration not stated), the outcome was “inactive”.
CC(Cl)(Cl)C(=O)O was tested, and the outcome was “inactive”.
CCCCc1ccccc1 was tested, and the outcome was “inactive”.
O=C(O)C(Cl)Cl was tested, and the outcome was “inactive”.
Nc1ccc2ccccc2c1 was tested, and the outcome was “inactive”.
CCCN(CCC)c1c([N+](=O)[O-])cc(C(C)C)cc1[N+](=O)[O-] was tested, and the outcome was “inactive”.
For Nc1cc2c3c(c1)C(c1ccccc1)=N[C@@H](NC(=O)c1cccnc1)C(=O)N3CC2, the outcome was “inactive”.
With CCOS(=O)(=O)OCC the outcome was “inactive”.
CCNc1nc(Cl)nc(NC(C)(C)C)n1 was tested, and the outcome was “inactive”.
c1ccc(OP(Oc2ccccc2)Oc2ccccc2)cc1 was tested, and the outcome was “inactive”.
For CSC(C)(C)C=NO, the outcome was “inactive”.
COCCOCCO was tested, and the outcome was “inactive”.
In the case of CCCCN(CCCC)SN(C)C(=O)Oc1cccc2c1OC(C)(C)C2, the outcome was “inactive”.
With c1nc[nH]n1 the outcome was “inactive”.
For c1cc2c3c(cccc3c1)CC2, the outcome was “inactive”.
In the case of CCC(C)(C)c1ccc(O)cc1, the outcome was “inactive”.
For [N-]=[N+]=[N-], the outcome was “inactive”.

Each compound was assayed on Cytochrome P450 (CYP2B6), CYP2B6 (gene 1555) (assay: LTEA_HepaRG_CYP2B6: Life Technologies and Expression Analysis (LTEA) Assay for Cytochrome P450 (CYP2B6) using HepaRG (AID 2283481)). Conditions: mRNA level, 48 h; actives raise or lower the signal.
How it was run: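 Differentiated human HepaRG cells in serum-free induction medium, dosed in duplicate for 48 h over 8 half-log concentrations topping at 100 uM (0.5% DMSO). CYP2B6 mRNA measured by TaqMan qRT-PCR, normalized to ACTB, GAPDH, POLR2A; bidirectional fit versus DMSO.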
In the case of O=C(O)C1C(C(=O)O)C2(Cl)C(Cl)=C(Cl)C1(Cl)C2(Cl)Cl (configuration not stated), the outcome was “inactive”.
In the case of CN(C)C(=O)Cl, the outcome was “inactive”.
With ClC(Cl)(Cl)c1ccccc1 the outcome was “inactive”.
With ClC(Cl)c1ccccc1 the AC50 was 22.8 µM (active).
O=P1(N(CCCl)CCCl)NCCCO1 (configuration not stated) was tested, and the AC50 was 50 µM (active).
For CC(Cl)(Cl)C(=O)O, the outcome was “inactive”.
In the case of CCCCc1ccccc1, the outcome was “inactive”.
For O=C(O)C(Cl)Cl, the outcome was “inactive”.
In the case of Nc1ccc2ccccc2c1, the AC50 was 13 µM (active).
For CCCN(CCC)c1c([N+](=O)[O-])cc(C(C)C)cc1[N+](=O)[O-], the AC50 was 9.38 µM (active).
For Nc1cc2c3c(c1)C(c1ccccc1)=N[C@@H](NC(=O)c1cccnc1)C(=O)N3CC2, the AC50 was 3.51 µM (active).
For CCOS(=O)(=O)OCC, the outcome was “inactive”.
CCNc1nc(Cl)nc(NC(C)(C)C)n1 was tested, and the AC50 was 1.01 µM (active).
For c1ccc(OP(Oc2ccccc2)Oc2ccccc2)cc1, the outcome was “inactive”.
With CSC(C)(C)C=NO the outcome was “inactive”.
In the case of COCCOCCO, the AC50 was 1.15 µM (active).
CCCCN(CCCC)SN(C)C(=O)Oc1cccc2c1OC(C)(C)C2 was tested, and the AC50 was 6.66 µM (active).
c1nc[nH]n1 was tested, and the outcome was “inactive”.
In the case of c1cc2c3c(cccc3c1)CC2, the AC50 was 50 µM (active).
In the case of CCC(C)(C)c1ccc(O)cc1, the outcome was “inactive”.
In the case of [N-]=[N+]=[N-], the AC50 was 88.3 µM (active).

Reference: PubChem BioAssay (EPA / NIEHS)
